# Experimental data from PubChem BioAssay (EPA / NIEHS).
# Activity calls are given as the source filed them. Rule for the calls: active = hit-call score of the fitted dose curve at least 0.9, where 1 is the maximum; inactive = score below 0.9.
# Assay: BSK_4H_Eotaxin3: BioMAP Diversity Plus: 4H Assay for Eotaxin 3 Biomarker Activity (AID 2283000)
# Conditions: primary human endothelial cells (HUVEC); actives raise or lower the signal
# Description: BSK_4H is a cell-based, multiplexed-readout assay that uses umbilical vein endothelium, a human vascular primary cell, with measurements taken at 24 hours after chemical dosing in a 96-well plate.BSK_4H_Eotaxin3 is an assay component measured in the BSK_4H assay. It measures Eotaxin-3 antibody related to regulation of gene expression using ELISA technology.Data from the assay component BSK_4H_Eotaxin3 was analyzed into 1 assay endpoint. This assay endpoint, BSK_4H_Eotaxin3, was analyzed with bidirectional fitting relative to DMSO as the negative control and baseline of activity. Using a type of binding reporter, gain or loss-of-signal activity can be used to understand changes in the signaling as they relate to the gene CCL26. Furthermore, this assay endpoint can be referred to as a primary readout, because this assay has produced multiple assay endpoints where this one serves a signaling function. To generalize the intended target to other relatable targets, this assay endpoint is annotated to the cytokine intended target family, where the subfamily is chemotactic factor.
# The levels of cell surface (or secreted, indicated by the prefix "s") biomarker endpoints were measured by ELISA. Overt cytotoxicity to cells in confluent adherent cultures (all systems other than the BT system) was assessed by measuring total protein levels using sulforhodamine B (SRB) staining in parallel cultures at the time of biomarker measurements, indicated as SRB endpoints. For proliferation assays for adherent cell types, individual cell types are cultured at sub-confluence and relative cell numbers quantified by SRB staining at time points optimized for each system (48 h: 3C and CASM3C systems; 72 h: BT and HDF3CGF systems; 96 h: SAg system). SRB was performed by staining cells with 0.1% SRB after fixation with 10% TCA and reading wells at 560 nm.Viability and proliferation of PBMC (T cells) was quantified by Alamar Blue reduction for the SAg and BT systems. For PBMC viability (referred to as PBMC Cytotoxicity within the assay endpoint names), cells were plated (75,000/well in a 96-well plate) and then chemical samples added for 1 h before addition of activators, SEB and TSST-1 (20 ng/mL final concentration each). Cells were incubated for 90 h. Then, Alamar Blue (20 uL/well) (Invitrogen, Cat DAL1100) was added for 6 h, and the plates were read with a fluorescence microplate reader at 546/580 nm (excitation/emission). For PBMC proliferation, cells were plated and activated as above but incubated for only 16 h prior to addition of Alamar Blue. Plates were read after 6 h.
Compound,outcome,AC50
CC(C)CCCCCCOC(=O)c1ccccc1C(=O)OCCCCCCC(C)C,inactive,
CCOP(=S)(OCC)SCSP(=S)(OCC)OCC,inactive,
COP(=S)(OC)Oc1ccc(S(=O)(=O)N(C)C)cc1,inactive,
CC(C)(C)c1cc(O)ccc1O,,27.4 µM (active)
COc1cc(OC)nc(NC(=O)NS(=O)(=O)c2ncccc2C(=O)N(C)C)n1,inactive,
OCc1ccco1,inactive,
C[C@]12CCC(=O)C[C@@H]1CC[C@@H]1[C@@H]2CC[C@]2(C)[C@@H](O)CC[C@@H]12,inactive,
ClCC(Cl)CCl,inactive,
O=C1C2(Cl)C3(Cl)C4(Cl)C(Cl)(Cl)C5(Cl)C3(Cl)C1(Cl)C5(Cl)C24Cl (stereo not given),,10.4 µM (active)
Cc1ccccc1N,inactive,
COC[C@H](C)N(C(=O)CCl)c1c(C)csc1C,inactive,
COP(=S)(OC)Oc1ccc(Sc2ccc(OP(=S)(OC)OC)cc2)cc1,,20 µM (active)
CN(C)N=O,inactive,
O=C(Nc1ccc2[nH]ccc2c1)c1cc2cc(F)ccc2n1Cc1cccc(F)c1,,11.1 µM (active)
Nc1cccc2ccccc12,inactive,
CCOP(=S)(OCC)SCCS(=O)(=O)CC,inactive,
NC(=O)O,inactive,
CCN1CCC2(CC1)COc1cc3c(cc12)N(C(=O)c1ccc(-c2ccc(-c4nnc(C)o4)cc2C)cc1)CC3,,24.1 µM (active)
O=C(O)C(Cl)(Cl)Cl,inactive,
ClC1=C(Cl)[C@]2(Cl)[C@H]3[C@H]([C@H]4C=C[C@H]3C4)[C@@]1(Cl)C2(Cl)Cl,,20 µM (active)

Compound,outcome,AC50
Cn1sc(Cl)cc1=O,,28.2 µM (active)
CCC(=O)C(CC(C)N(C)C)(c1ccccc1)c1ccccc1 (stereo not given),inactive,
COP(=S)(OC)Oc1c(Cl)cc(C)cc1Cl,,5.75 µM (active)
CCOC(=O)/C=C(C)/C=C/C[C@@H](C)CCCC(C)C,,30 µM (active)
Nc1ccc(-c2ccc(N)c(Cl)c2)cc1Cl,,1.93 µM (active)
O=[N+]([O-])c1ccc2c3c(cccc13)CC2,inactive,
ClC(Cl)=C(Cl)C(Cl)=C(Cl)Cl,,36.9 µM (active)
Nc1ncc([N+](=O)[O-])s1,inactive,
O=c1[nH]c(=O)[nH]c(=O)[nH]1,inactive,
O=[N+]([O-])c1ccc(O)c([N+](=O)[O-])c1,inactive,
CC1(C)Cc2cccc(O)c2O1,inactive,
CC(=O)[O][Hg][c]1ccccc1,,1.78 µM (active)
COc1cc(-c2ccc(N)c(OC)c2)ccc1N,inactive,
CCCCCCCCC(=O)NCc1ccc(O)c(OC)c1,inactive,
CC(C)c1ccc(CO)cc1,inactive,
O=C(OC1CCCCC1)c1ccccc1C(=O)OC1CCCCC1,,12.1 µM (active)
COC(=O)c1sccc1S(=O)(=O)NC(=O)Nc1nc(C)nc(OC)n1,inactive,
O=S(=O)(c1ccc(Cl)cc1)c1ccc(Cl)cc1,inactive,
CC(C)(OO)c1ccccc1,inactive,
O=C(O)CCC(F)(C(F)(F)F)C(F)(F)F,inactive,
